High-throughput results (PubChem)
Mdm2-MdmX inh: human Mdm2/MdmX binding inhibition; O15151+Q00987; SaOS-2 split-luciferase Mdm2/MdmX complementation, luminescence; inhibition, % at 8 µM; 3% of 330,000 active;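 active means inhibition of at least 50% at 8 µM in the primary screen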
Target sequence (O15151 whole entry, looked up): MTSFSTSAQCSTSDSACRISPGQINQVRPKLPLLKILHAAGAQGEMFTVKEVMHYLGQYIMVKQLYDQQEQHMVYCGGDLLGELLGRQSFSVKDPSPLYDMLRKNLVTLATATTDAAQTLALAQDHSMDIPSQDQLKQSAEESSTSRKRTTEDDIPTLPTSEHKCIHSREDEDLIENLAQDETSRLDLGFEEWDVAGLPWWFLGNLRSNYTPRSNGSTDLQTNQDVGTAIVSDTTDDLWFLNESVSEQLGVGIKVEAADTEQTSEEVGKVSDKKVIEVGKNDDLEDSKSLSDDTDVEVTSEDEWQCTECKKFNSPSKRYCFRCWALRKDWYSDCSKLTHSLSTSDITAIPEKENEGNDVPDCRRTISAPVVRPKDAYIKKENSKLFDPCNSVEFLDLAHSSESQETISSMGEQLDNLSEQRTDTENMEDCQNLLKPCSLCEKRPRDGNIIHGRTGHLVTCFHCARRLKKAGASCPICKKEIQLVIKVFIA
Target sequence (Q00987 whole entry, looked up): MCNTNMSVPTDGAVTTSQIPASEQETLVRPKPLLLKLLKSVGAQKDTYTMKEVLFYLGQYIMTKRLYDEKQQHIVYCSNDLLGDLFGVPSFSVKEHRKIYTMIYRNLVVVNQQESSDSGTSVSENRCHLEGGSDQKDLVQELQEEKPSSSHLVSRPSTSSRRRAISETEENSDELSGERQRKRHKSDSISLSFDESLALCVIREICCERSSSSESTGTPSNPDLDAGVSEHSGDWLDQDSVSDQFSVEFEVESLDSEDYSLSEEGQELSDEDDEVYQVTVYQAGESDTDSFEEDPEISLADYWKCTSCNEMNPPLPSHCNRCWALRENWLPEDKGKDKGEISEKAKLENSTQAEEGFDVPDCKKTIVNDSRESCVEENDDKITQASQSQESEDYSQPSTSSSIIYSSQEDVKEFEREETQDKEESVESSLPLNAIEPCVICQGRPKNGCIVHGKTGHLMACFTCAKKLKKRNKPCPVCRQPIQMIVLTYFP
KKLEB tox: reduces viability of KKLEB cystic fibrosis airway cells; KKLEB CF airway cells viability, ATPlite luminescence, overnight; stronger effect = lower value; cells stimulated with P. aeruginosa culture filtrate; activity change (cytotoxicity), % at 5 µM; 0.36% of 360,000 active; AID 602141;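 active means corrected activity change at or below -50% at 5 µM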
Peg3 prom inh: inhibitors of Peg3 promoter; HeLa PEG-Prom luciferase reporter, luminescence, overnight; AID 588405; inhibition, % at 20 µM; 1.7% of 360,000 active;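 active means inhibition of at least 50% at 20 µM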
ABHD5-PLIN5 inh: ABHD5-PLIN5 protein interaction inhibition; Split G. princeps luciferase complementation, luminescence, 4 h; inhibition, % at 4 µM; 0.78% of 360,000 active;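 active means inhibition above the mean inhibition across every tested compound plus 3 SD, cut at about 22% in these data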
HIF-2a block: inhibitors of HIF-2a; 786-0 RCC cells HIF-2a reporter, luciferase luminescence, overnight; inhibition, % at 18.8 µM; 0.72% of 360,000 active; AID 624352;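 active means inhibition of the luminescence signal of 40% or more relative to plate controls, in a single-dose primary screen at 18.75 µM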
CF NFkB inh: blocks PAF-induced NF-kB reporter in cystic fibrosis cells; KKLEB NF-kB-GFP reporter, GFP fluorescence overnight; inhibition, % at 5 µM; 0.86% of 360,000 active;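 active means at least 50% inhibition at 5 µM, scaled per plate between neutral and stimulator controls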;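 further: PAF is a Pseudomonas aeruginosa culture filtrate used as stimulus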
Mdm2-MdmX conf: human Mdm2/MdmX binding inhibition, confirmed; shares compounds with Mdm2-MdmX inh; AID 489028; inhibition, % at 8 µM; 55% of 10,000 active; luminescent assay; in the data active means inhibition above about 40%
FLuc counter: counter-screen for Mdm2/MdmX inhibitors: full-length luciferase | SaOS-2 full-length luciferase counterscreen, luminescence | inhibition, % at 8 µM | 77% of 6,200 active | AID 504607 | shares compounds with Mdm2-MdmX inh;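 active means mean inhibition at 8 µM reaching about 37%, which flags the compound as non-specific, limit read from the data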;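 further: p53-null SaOS-2 cells with luciferase driven by a doxycycline-inducible promoter; compound on cells about two nights before reading with doxycycline added after day one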
Numbers stand for hits; n = inactive; x = no result shown. Only some compounds are listed: those with a hit (about 4.6% of all), similar ones and a draw of the others.

SMILES | Mdm2-MdmX inh | KKLEB tox | Peg3 prom inh | ABHD5-PLIN5 inh | HIF-2a block | CF NFkB inh | Mdm2-MdmX conf | FLuc counter
COc1cc(C(=O)COC(=O)c2ccc3c(c2)OCCO3)cc(OC)c1OC | x | n | n | n | n | n | x | x
Cc1nc(N2CCN(c3ccccn3)CC2)c2c(C)c(C(=O)N3CCN(c4ccc(F)cc4)CC3)sc2n1 | n | n | 58 | n | n | n | x | x
CCN(CC)CCCN(C(=O)c1ccc(OC)cc1)c1nc(-c2ccc(OC)cc2)cs1 | 50 | n | n | n | n | n | 40 | 58
C=CCNc1nc(N)c(C(=C(C#N)C#N)c2ccc(Br)cc2)s1 | 51 | n | 56 | n | n | n | 42 | 88
Cc1cccc(NC2=C(NC(=O)c3ccccc3)C(=O)c3ccccc3C2=O)c1 | n | n | n | n | n | n | x | x
CSc1ccccc1OCc1cc(C(=O)NCCC2=CCCCC2)no1 | 52 | n | n | n | n | n | n | x
CC(=O)C(C(C)=O)c1c(Cl)c(O)c(O)c2c(C(=O)c3ccccc3)coc12 | 60 | n | n | n | n | n | n | x
O=C(NCc1nc(-c2ccc(C(F)(F)F)cc2)no1)Nc1ccc(OC(F)(F)F)cc1 | 89 | n | 74 | n | n | n | n | x
Cc1sc2nc(C3CC3)nc(SCC(=O)N3CCCc4ccccc43)c2c1C | 71 | x | x | x | x | x | n | x
COc1ccc(COC(=O)c2cccc(S(=O)(=O)N3CCCC3)c2)cc1F | n | n | n | n | n | n | x | x
Cc1[nH]n(-c2ccccc2)c(=O)c1/C=N/NC(=O)c1cccc([N+](=O)[O-])c1 | 51.9 | n | n | n | n | n | 44.0 | n
Cc1ccc(C)c(NC(=S)NCc2ccc3[nH]c4c(c3c2)CCCC4)c1 | 64 | n | n | n | n | n | n | x
Cc1ccc(/C=C/S(=O)(=O)NCc2ccc(F)cc2)cc1 | n | n | n | n | n | n | x | x
Cc1nc(C(=O)NC2CCCCC2)sc1C1(C)CC(c2cccc([N+](=O)[O-])c2)=NO1 (configuration not stated) | n | n | n | n | n | n | x | x
CCOc1ccc(-c2nc(N)ncc2-c2ccccc2)c(O)c1 | 50.3 | n | n | n | n | n | n | x
COc1ccc(/C=C2\SC(=S)N(CCCC(=O)Nc3cc(C)on3)C2=O)cc1OC | n | n | n | n | n | n | x | x
CCN(CC)CCCN(C(=O)c1ccccc1F)c1nc(-c2ccc(OC)cc2)cs1 | 50 | n | n | n | n | n | 42 | 69
O=C(Nc1ccn(CCCN2CCC(N3CCOCC3)CC2)c(=O)n1)OCc1ccccc1 | x | n | n | n | n | n | x | x
CC(=O)N1CCN(C(=O)OC2CC3CC2[C@H]2CCCCN2C3=O)CC1 (some centres not stated) | x | x | x | n | n | x | x | x
COc1ccc(N2CCN(C(=O)Cc3csc(NC(=O)Nc4ccccc4OC)n3)CC2)cc1 | n | n | n | n | n | n | x | x
CCn1c2ccccc2c2cc(NC(=O)c3cc(OC)c(OC)c(OC)c3)ccc21 | 69 | n | n | n | n | n | 62 | 119
O=C(Nc1ccc(N2CCCCCC2)cc1)c1ccccc1Cl | n | n | n | n | n | n | x | x
O=C(Nc1ccncc1)c1c(F)c(F)c(F)c(F)c1F | n | n | n | n | n | n | x | x
Cc1cc(N2CCOCC2)ccc1/C=C1\NC(=O)N(Cc2ccccc2F)C1=O | 71 | n | n | n | n | n | n | x
O=C(Cc1ccc([N+](=O)[O-])cc1)Nc1cc(C(F)(F)F)cc(C(F)(F)F)c1 | 51 | n | n | n | n | n | 75 | 63
SMILES | Mdm2-MdmX inh | KKLEB tox | Peg3 prom inh | ABHD5-PLIN5 inh | HIF-2a block | CF NFkB inh | Mdm2-MdmX conf | FLuc counter
Cc1ccccc1Nc1nc(-c2cccnc2)nc2ccccc12 | n | n | n | n | n | n | x | x
COc1cc(C2C3=C(COC3=O)Oc3cc4c(cc32)OCO4)cc(OC)c1OC (configuration not stated) | x | n | n | n | n | n | x | x
CCc1ccc(N2C(=O)C(Cl)=C(Nc3ccc(C(=O)N4CCCC4)cc3)C2=O)cc1 | 95.4 | n | n | n | n | n | 95.1 | 38.8
COc1cc(Cl)c(C)cc1NC(=O)CN(C)C1CCS(=O)(=O)C1 (configuration not stated) | n | n | n | n | n | n | x | x
O=C(N/N=C/c1ccc(Br)s1)c1ccncc1 | n | n | n | n | n | n | x | x
COc1ccc(NC(=O)CSc2nnc(-c3cccc(O)c3)o2)cc1 | n | n | n | n | n | n | x | x
Cc1nc2ccc(C(=O)N3c4ccccc4CC3C)cc2s1 (configuration not stated) | 66 | n | n | n | n | n | 58 | 50
O=C1N/C(=N\N=C\c2cccs2)SC1Cc1cccc(Cl)c1Cl (configuration not stated) | 82.8 | n | n | n | n | n | 61.7 | 58.1
Cc1cc([N+](=O)[O-])ccc1-c1ccc(/C=N/NC(=O)c2ccc(Br)o2)o1 | 95 | n | 111 | n | n | n | n | x
O=C(NCCc1ccccc1)c1ccc(-c2ccc(F)c(F)c2)c2ccoc12 | x | n | n | n | n | n | x | x
CCOC(=O)CSC1=C(C#N)C(c2ccc(C)o2)CC(=O)N1 (configuration not stated) | 65 | n | n | n | n | n | 52 | 73
CCCc1cc(=O)n2[nH]c(C)c(-c3ccccc3)c2n1 | n | n | n | n | n | n | x | x
COC(=O)C1=C(C)N(Cc2ccccc2)C(=NCc2cc(OC)c(OC)c(OC)c2)N[C@H]1c1cccc(F)c1 | 62 | n | n | n | n | n | n | x
O=C(Nc1ccccc1)c1ccccc1NS(=O)(=O)c1ccc(Cl)s1 | 84.8 | n | n | n | n | n | 62.0 | n
Cc1ccc(/C=N/Nc2cc(C)nc(NCc3ccccc3)n2)cc1 | n | n | n | n | n | n | x | x
O=c1[nH]c(=O)n(C2C[C@H](O)[C@@H](CO)O2)cc1C(F)(F)F (some centres not stated) | n | n | n | n | n | n | x | x
Cc1cccc(Nc2nc(N)nc(CCl)n2)c1 | 68 | n | n | n | n | n | 64 | 61
COc1cc2c(O)c3c(c(-c4ccc5c(c4)OCO5)c2cc1OC)C(=O)OC3 | 73.3 | -73.1 | 80.6 | n | n | 76.5 | 72.2 | n
COc1cccc(CNCc2ccc(OC)cc2OC)c1 | n | n | n | n | n | n | x | x
Cc1ccc(NC(=O)c2cc(C)n(-c3ccccc3)c2C)cc1 | 77 | -73 | n | n | 54 | n | 84 | 41
COc1ccc2c(c1)OC[C@H]1[C@H]2N2C(=O)c3cc(OC)c(OC)cc3NC(=O)[C@@]2(C)[C@H]1c1ccccc1 | 58 | n | n | n | n | n | n | x
